The values that follow come from PubChem BioAssay (NCI).

Several values for one entry are separate records, joined by “and”; a condition that tells them apart may be missing. Equal entries are not always repeated. This is part of a sample that, as a whole, favours compounds with a hit. Of some 79,000 tested, about 15% had one in any assay. Unmarked numbers belong to inactive results. Activity calls are given as the source filed them. Rule as the data show it: active = growth inhibition above about 70%; inactive = the rest.

A short description of assay [1]: NCI Yeast Anticancer Drug Screen. Data for the rad50 strain (AID 155).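 Also: 0% = growth of vehicle-only cultures of the same strain.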 The following applies: S. cerevisiae rad50 strain growth inhibition; at 50.0 µM; stronger effect = higher value. The procedure, abridged: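 Cells are treated with compound, grown, and their growth is then scored against vehicle-only cultures of the same repair-deficient yeast strain.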
A short description of assay [2]: NCI Yeast Anticancer Drug Screen. Data for the mec2-1 strain (AID 157). The following applies: S. cerevisiae mec2-1 strain, at 50.0 µM, stronger effect = higher value. The procedure, abridged: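 Mutant yeast (mec2-1) grown with compound; growth inhibition relative to vehicle control reported.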
Assay [3] can be described thus: NCI Yeast Anticancer Drug Screen. Data for the sgs1 mgt1 strain (AID 161).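 Also: 0% = growth of cultures given vehicle only.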 The following applies: S. cerevisiae sgs1 mgt1 strain, at 50.0 µM, stronger effect = higher value. The procedure, abridged:
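This yeast growth screen uses a strain with defined DNA-repair lesions; compound-treated growth is compared with vehicle-treated growth.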

Assay [4] can be described thus: NCI Yeast Anticancer Drug Screen. Data for the cln2 rad14 strain (AID 165).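 Also: 0% = growth equal to vehicle treated cultures.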 The following applies: S. cerevisiae cln2 rad14 strain, at 50.0 µM, stronger effect = higher value. The procedure, abridged: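 Readout is yeast growth inhibition versus vehicle-treated controls, using a strain with cln2 and rad14 alterations exposed to compound.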
Assay [5] is described as follows: NCI Yeast Anticancer Drug Screen. Data for the bub3 strain (AID 167). The following applies: S. cerevisiae bub3 mutant strain, at 50.0 µM, stronger effect = higher value. The procedure, abridged: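 Part of a panel of yeast mutants defective in DNA damage repair or cell cycle regulation. Each strain is grown with compound, and inhibition is calculated relative to solvent-treated cultures.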

The nature of assay [6]: NCI Yeast Anticancer Drug Screen. Data for the mlh1 rad18 strain (AID 175). The following applies: S. cerevisiae mlh1 rad18 strain growth inhibition; at 50.0 µM; stronger effect = higher value. The procedure, abridged: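 Genetically defined yeast (DNA repair-deficient) exposed to compounds; growth inhibition determined relative to vehicle.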

For the compound `Nc1ccc([N+](=O)[O-])cc1[N+](=O)[O-]`, the growth inhibition in assay [1] was -24.9%; in assay [2], 5.4%; in assay [3], -21.2%; in assay [4], -8.8%; in assay [5], 0.6%; in assay [6], 11%.

`Nc1nc(N)c2n[nH]nc2n1`: the growth inhibition in assay [1] is -18.5%; in assay [2] it was -6.45%; in assay [3], -22.1%; in assay [4] it was -105%; in assay [5], 3.55%; in assay [6], -15.3%.

For `CN1CCN(Cc2ccccc2)C(C#N)C1` (centres undefined), the growth inhibition in assay [1] is -2.6%; in assay [2], -8.75%; in assay [3], -0.35%; in assay [4], -25.9%; in assay [5], -17.4%; in assay [6] it was -11.7%.

On to `c1ccc(C2=NCN3CC23c2ccccc2)cc1` (centres undefined), for which the growth inhibition is -3.6% in assay [1]; 2.2% in assay [2]; 14.4% in assay [3]; 13.4% in assay [4]; -48.8% in assay [5]; 3.45% in assay [6].

As for `CN(C)S(=O)(=O)N(SC(F)(Cl)Cl)c1ccccc1`, the growth inhibition in assay [1] was 98.8% (active); in assay [2], 99.5% (active); in assay [3], 99.4% (active); in assay [4], 98.8% (active); in assay [5], 99.2% (active); in assay [6] it was 99% (active).

As to `OCC(S)CS.[Sb]` (centres undefined), the growth inhibition in assay [1] was 21.1%; in assay [2], 19.1%; in assay [3] it was 29.8%; in assay [4] it was 41%; in assay [5], 44%; in assay [6], 42%.

Consider `CCC(C)CC(C)N` (centres undefined), for which the growth inhibition in assay [1] was 0.6%; in assay [2], 2.7%; in assay [3], 14.5%; in assay [4], 2.65%; in assay [5], -2.45%; in assay [6] it was 9.15%.

As for `CCCCN1COC2CCCCC21` (centres undefined), the growth inhibition was 20.6% in assay [1]; -13.2% in assay [2]; -43.2% in assay [3]; -12.6% in assay [4]; -44.4% in assay [5]; -32.9% in assay [6].

As for `CCOC(=O)C(Br)Br`, the growth inhibition in assay [1] was 20%; in assay [2], -2.7%; in assay [3], -13.9%; in assay [4] it was 22.2%; in assay [5], 23.3%; in assay [6], 10.6%.

Consider `CCc1ccc(OP(=O)(Oc2cc(C)cc(C)c2)Oc2cc(C)cc(C)c2)cc1`, for which the growth inhibition in assay [1] is -27.9%; in assay [2] it was -12.9%; in assay [3] it was -16.1%; in assay [4], 3.45%; in assay [5] it was 1.55%; in assay [6], -15.9%.

As to `c1ccc(C[P+]2(c3ccccc3)CCCCC2)cc1`, the growth inhibition is -12.7% in assay [1]; -1.05% in assay [2]; -0.55% in assay [3]; -22.6% in assay [4]; -4.95% in assay [5]; 3.1% in assay [6].

On to `O=P(OCCCCl)(OCCCCl)C(Cl)(Cl)Cl`, for which the growth inhibition in assay [1] was -0.45%; in assay [2] it was -5.65%; in assay [3], -5.2%; in assay [4], 6.85%; in assay [5], 13.7%; in assay [6] it was 2.15%.

Take `COC(=O)C(CC(=O)N[N+](=O)[O-])NC(=O)C(CSC(c1ccccc1)(c1ccccc1)c1ccccc1)NC(=O)OCc1ccccc1` (centres undefined): the growth inhibition in assay [1] is -3.4%; in assay [2] it was 11.7%; in assay [3], -4.25%; in assay [4] it was -15.1%; in assay [5], -8.1%; in assay [6], 29.3%.

`CCC[CH2][Sn]([CH2]CCC)([CH2]CCC)[CH2]S(=O)(=O)O`: the growth inhibition was 99.3% (active) in assay [1]; 98.8% (active) in assay [2]; 98.9% (active) in assay [3]; 98.2% (active) in assay [4]; 99.4% (active) in assay [5]; 99% (active) in assay [6].

`CC1(C)[C@@H]2CC[C@@]1(C)CN(CCC[N+](C)(C)C)C2`: the growth inhibition in assay [1] is 15.4%; in assay [2] it was -11.8%; in assay [3] it was -30.6%; in assay [4] it was -5.55%; in assay [5], -19.4%; in assay [6] it was -2.35%.

Regarding `CCN1C(=O)NC(=O)C(CC)(N2CCCCC2)C1=O` (centres undefined), the growth inhibition in assay [1] was 10.7%; in assay [2] it was 7.95%; in assay [3], 5%; in assay [4] it was 15%; in assay [5], 2.55%; in assay [6] it was 25.4%.

As to `CC(F)C(N)C(=O)O` (centres undefined), the growth inhibition in assay [1] is -7.9%; in assay [2], -3.65%; in assay [3] it was -7.75%; in assay [4], -1.7%; in assay [5], -0.1%; in assay [6] it was -11.9%.

On to `COc1cc2c(cc1O)C(=O)O[C@@H]1CC=C3CCN(C)[C@H]3[C@H]21`, for which the growth inhibition in assay [1] was 3.4%; in assay [2], 11.3%; in assay [3], -7.3%; in assay [4], 7.1%; in assay [5] it was -37.4%; in assay [6], 19.8%.

Regarding `NC(CSC(c1ccccc1)c1ccccc1)C(=O)O` (centres undefined), the growth inhibition in assay [1] was 6.3%; in assay [2] it was 0%; in assay [3], 3.35%; in assay [4], 5%; in assay [5], 13.4%; in assay [6], 3.5%.

For the compound `COP(=O)(OC)N1CCCCC1`, the growth inhibition was 29% in assay [1]; 20.4% in assay [2]; 12.7% in assay [3]; 12.4% in assay [4]; 22% in assay [5]; 27.6% in assay [6].

With `N#CNc1nnnn1-c1ccccc1` (tested in a mixture with another compound), the growth inhibition was 7.7% in assay [1]; 9.35% in assay [2]; 0.55% in assay [3]; 44.4% in assay [4]; 11.8% in assay [5]; -16.9% in assay [6].

In the case of `CC(=O)c1ccccc1N=Nc1ccc(N(CCCl)CCCl)cc1`, the growth inhibition in assay [1] was -9.5%; in assay [2] it was -5.5%; in assay [3], 0.15%; in assay [4], 18%; in assay [5], 15.2%; in assay [6] it was -0.05%.

`ClCCOCOCCCl`: the growth inhibition in assay [1] is -0.5%; in assay [2] it was -7.1%; in assay [3], -20.1%; in assay [4], -38%; in assay [5], -6.15%; in assay [6], -7.25%.

As for `O=C(O)C(O)C(O)C(O)C(O)C(O)C(O)CO.[Cd]` (centres undefined), the growth inhibition is 29.4% and 27.9% in assay [1]; 15.2% and 26.5% in assay [2]; 20.2% and 20.4% in assay [3]; 19.4% and 28.7% in assay [4]; 4.6% and -7.8% in assay [5]; -1.55% and 0.55% in assay [6].

Turning to `CCCCSP(=S)(SCCCC)SCCCC`, the growth inhibition is 36.6% in assay [1]; 15.1% in assay [2]; 38.5% in assay [3]; -20.2% in assay [4]; 10.1% in assay [5]; 42% in assay [6].

Turning to `[N-]=[N+]=Nc1nc2ccccc2c(N=[N+]=[N-])c1Cl`, the growth inhibition is 6.85% in assay [1]; -6.7% in assay [2]; 5.6% in assay [3]; 31.9% in assay [4]; 5.45% in assay [5]; 9.45% in assay [6].

Take `CC(=O)CC(C)=O.[In]`: the growth inhibition in assay [1] was 23.8%; in assay [2], 42.6%; in assay [3] it was 34.5%; in assay [4], 29.4%; in assay [5], 27.6%; in assay [6] it was 2.65%.

With `COc1cc(C2c3cc4c(cc3C(O)[C@H]3COC(=O)C23)OCO4)cc(OC)c1O` (some centres undefined), the growth inhibition in assay [1] was -38.8%; in assay [2], -50.8%; in assay [3] it was -27.1%; in assay [4], -1.8%; in assay [5] it was -13.9%; in assay [6], 38.6%.

`COc1ccc(/C=C\c2cc(OC)c(OC)c(OC)c2)cc1OC(=O)CCC(=O)O`: the growth inhibition in assay [1] is -13.1%; in assay [2] it was -12.3%; in assay [3], 8.7%; in assay [4] it was 24.1%; in assay [5] it was 14.2%; in assay [6], -27.1%.

For the compound `C1CN2CN3CCN(CN1C3)C2`, the growth inhibition was 13.1% in assay [1]; 12.2% in assay [2]; 20.9% in assay [3]; 33.2% in assay [4]; 10.2% in assay [5]; 13.8% in assay [6].

On to `COC(C)CCOC(=O)Cc1ccccc1` (centres undefined), for which the growth inhibition in assay [1] was 16.1%; in assay [2], -5.25%; in assay [3], -0.15%; in assay [4], -41%; in assay [5], 13.4%; in assay [6], 5.25%.

For the compound `Nc1[nH]c(=S)[nH]c(=O)c1Cn1ccnc1`, the growth inhibition in assay [1] was -20.4%; in assay [2], 0.8%; in assay [3], -23.4%; in assay [4] it was -17.1%; in assay [5], -11.2%; in assay [6], -33.8%.

For the compound `COC(=O)N/N=C(/CCN1CCCC1)CC(c1ccccc1)c1c(O)c2ccccc2oc1=O` (centres undefined), the growth inhibition in assay [1] was 19.4%; in assay [2], -4.45%; in assay [3], 10%; in assay [4], 9.2%; in assay [5], 8.7%; in assay [6], 14.9%.

Take `CCCC1CC=CCC12C(=O)NC(=O)NC2=O` (centres undefined): the growth inhibition in assay [1] is -4.7%; in assay [2] it was 1.45%; in assay [3], 12.7%; in assay [4] it was -6.5%; in assay [5], 0.5%; in assay [6] it was 12.9%.

In the case of `O=C(Cc1ccccc1)Oc1ccc2c(-c3ccccc3)c(C(=O)Nc3ccc(Cl)cc3)c(=O)oc2c1`, the growth inhibition was 6.75% in assay [1]; 5.2% in assay [2]; 2.2% in assay [3]; 2.6% in assay [4]; -23.4% in assay [5]; 12.8% in assay [6].

Consider `O=[N+]([O-])c1cc(-c2ccc([As](=O)(O)O)cc2)ccc1[As](=O)(O)O`, for which the growth inhibition in assay [1] was 2.5%; in assay [2] it was 4.4%; in assay [3] it was -40%; in assay [4] it was 9.5%; in assay [5], -22%; in assay [6], -4.15%.

As to `O=C(NP(=O)(N1CC1)N1CC1)c1cc(I)ccc1I`, the growth inhibition in assay [1] was -2.1%; in assay [2], -1.7%; in assay [3], 1.25%; in assay [4], -27.7%; in assay [5], 12.9%; in assay [6] it was -14.3%.

Take `CCOC(=O)/C(=C/c1ccc[nH]1)P(=O)(OCC)OCC`: the growth inhibition was -28.6% in assay [1]; -26.1% in assay [2]; -31.8% in assay [3]; 5.65% in assay [4]; 6.6% in assay [5]; -42.1% in assay [6].

For the compound `CC(=O)CC(C)=O.CC(=O)CC(C)=O.CC(=O)CC(C)=O.[Mn]`, the growth inhibition in assay [1] was 11.2% and 10.1%; in assay [2], -1.45% and -5%; in assay [3], 8% and 1.6%; in assay [4], 10.8% and -53%; in assay [5] it was -3.1% and 3.2%; in assay [6], 8.05% and 18.4%.
